Screens as filed in PubChem BioAssay.
An excerpt weighted towards active compounds, which were near 3.3% of everything screened.
AmpC inh no detg – qHTS Inhibitors of AmpC Beta-Lactamase (assay without detergent); AmpC nitrocefin hydrolysis, absorbance 480 nm, 0.0001% Triton; hit rate 0.52% among 330,000; Potency, µM (series often up to 57.1 µM), for the others: at the top dose activity change, negative = inhibition, hits mostly inhibitors; P00811;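 note: plate controls were no compound for no effect and no enzyme for full effect; nearly all actives have a fitted effect of over 20% in size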
Target sequence (P00811 whole entry, looked up): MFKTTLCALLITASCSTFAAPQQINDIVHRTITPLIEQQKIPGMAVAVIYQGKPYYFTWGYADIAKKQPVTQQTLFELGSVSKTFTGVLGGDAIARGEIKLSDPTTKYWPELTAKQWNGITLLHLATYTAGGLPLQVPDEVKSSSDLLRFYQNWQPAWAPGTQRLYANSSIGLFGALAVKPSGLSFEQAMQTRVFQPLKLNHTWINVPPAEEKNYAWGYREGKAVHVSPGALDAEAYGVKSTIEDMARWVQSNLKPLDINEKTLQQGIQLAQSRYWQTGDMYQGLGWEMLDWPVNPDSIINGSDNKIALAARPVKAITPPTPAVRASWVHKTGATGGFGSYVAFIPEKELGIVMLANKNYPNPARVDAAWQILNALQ
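AmpC (5.3 nM in the dispensed reagent) in 20 mM phosphate pH 7.0 with 0.01% (detergent screen) or 0.0001% Triton X-100 was preincubated with compounds for 15 min at room temperature. Nitrocefin was then added from an 800 uM solution, and hydrolysis was followed at 480 nm.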
AmpC detergent – qHTS Inhibitors of AmpC Beta-Lactamase (assay with detergent) | P00811 | AmpC hydrolysis of nitrocefin, absorbance 480 nm, 0.01% Triton | Potency, µM (doses to about 114 µM), inactives show at the highest dose activity change, negative = inhibition, actives largely listed as inhibitors | hit rate 0.041% among 370,000 | AID 485294, 2010;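 note: 0% = no-compound wells and -100% = no-enzyme wells; nearly all actives have a fitted effect of over 25% in size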
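AmpC (5.3 nM in the dispensed reagent) in 20 mM phosphate pH 7.0 with 0.01% (detergent screen) or 0.0001% Triton X-100 was preincubated with compounds for 15 min at room temperature. Nitrocefin was then added from an 800 uM solution, and hydrolysis was followed at 480 nm.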
Sm TGR inh – qHTS Assay for the Inhibitors of Schistosoma Mansoni Peroxiredoxins; Schistosoma mansoni thioredoxin glutathione reductase (TGR), Q962Y6; purified TGR, DTNB reduction, TNB absorbance 405 nm; hit rate 3% among 360,000; Potency, µM (titrated, usually from 114 µM), without a hit: at the top dose activity change, negative = inhibition, most hits filed as inhibitors; AID 485364, 2010; note: nearly all actives have a fitted effect of over 60% in size
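Kinetic colorimetric format: TGR-catalysed, NADPH-driven DTNB reduction monitored via TNB absorbance. Enzyme dispensed at 20 nM; compound exposure 15 min at room temperature before reaction start.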
Numbers without * were called inactive; ? = inconclusive; · = not tested or not shown. Calls come from the whole dose curve; as a rule, active = well fitted curve in the direction sought with a large enough effect; inconclusive = small, poorly fitted or top-dose-only effect, or another doubt; inactive = no such curve, though single readings can be large; an effect the other way counts as inactive or inconclusive. Unless noted, % is set by controls: 0 for no effect and ±100 for the full control effect; potency is the fitted concentration of half-maximal effect.

SMILES | AmpC inh no detg | AmpC detergent | Sm TGR inh
O=C(NCc1ccccc1Cl)NCc1noc2ccccc12 | · | 16% | 1%
CC(C)N1C(=O)CC2(CC[N+](C)(CCOC(=O)C(O)(c3ccccc3)c3ccccc3)CC2)C1=O (configuration not stated) | 23% | 2% | -3%
CC(=O)Nc1ccc(S(=O)(=O)NCC2CCC(C(=O)NCc3ccccc3Cl)CC2)cc1 (configuration not stated) | · | 4% | 6%
CCOC(=O)C1CCC(CN(Cc2ccc(OC)cc2)S(=O)(=O)c2ccc(F)c(C(=O)Nc3cc(Cl)ccc3OC)c2)CC1 (configuration not stated) | · | 7% | 6%
O=C(CC(Sc1ccc(Br)cc1)C(=O)O)c1ccc(Br)cc1 (configuration not stated) | -26% | -21% | 0.28µM*
Cc1nn2c(NCc3ccccn3)c3c(nc2c1-c1ccccc1)CCC3 | 0% | -16% | 25µM*
CCOC(=O)CC(NC(=O)c1cc2cc(OC)ccc2oc1=O)c1ccc(OC)cc1 (configuration not stated) | · | -3% | -9%
CCc1cccc(CC)c1NC(=O)C(CC)n1nc(C)n2c(cc3cc(C)ccc32)c1=O (configuration not stated) | · | 13% | -1%
C=CCSC1=N/C(=C\c2ccc(C)o2)C(=O)S1 | -31% | ? | 40µM*
Cc1cccc(N2CCN(C(c3ccc(F)cc3)c3nnc(-c4ccccc4)o3)CC2)c1C (configuration not stated) | · | -3% | -7%
CCCn1c2ccccc2c2cnn(CC(=O)NCCc3cc(OC)ccc3OC)c(=O)c21 | · | 4% | -2%
COc1ccccc1/C=C/C(=O)NCC(=O)N/N=C/c1ccc2c(c1)OCO2 | -7% | 3% | 5%
Cc1ccc(C(=O)C2=C(O)C(=O)N(Cc3ccco3)C2c2cccc(Cl)c2)o1 (configuration not stated) | -53% | 0% | 50µM*
CCOc1ccc(S(=O)(=O)N2Cc3ccccc3CC2C(=O)Nc2ccc(NC(C)=O)cc2)cc1 (configuration not stated) | · | -7% | 1%
COc1ccccc1N1C(=O)CC(N(O)c2ccccc2)C1=O (configuration not stated) | -12% | -2% | 40µM*
CCOC(=O)c1nc2cc3n(c(C)c-2c1C)C(C)C(C)=C3C (configuration not stated) | -17% | -5% | -1%
CC1(C)CC(=O)C(N=Nc2cccc(F)c2C#N)=C(O)C1 | -3% | 4% | 14µM*
COc1ccc(S(=O)(=O)c2nnn(-c3cc(Cl)c(OC)cc3OC)c2C)cc1 | · | 17% | 3%
COc1ccc(Cl)cc1NC(=O)CCCn1c(C)c2cnn(-c3ccccc3)c(=O)c2c1C | · | -1% | ?
COc1ccccc1NC(=S)NC(=O)/C=C/c1ccco1 | -53% | -12% | 18µM*
CCSc1nc(-c2ccccc2F)nc2c1Cc1c(CO)cnc(C)c1O2 | · | 0% | 45µM*
Cc1ccc2[nH]c3c(c2c1)CN(C(=O)CN1CCCCC1)CC3 | 5% | -9% | -10%
O=C(Nc1cccc(Cl)c1)Nc1cccc(Cl)c1 | -14% | 0% | -8%
Cc1ccc(CNC(=O)CN2C(=O)COc3ccc(S(=O)(=O)N4CCCCC4)cc32)o1 | -19% | -5% | 25µM*
Cc1cc(N2CCN(C)CC2)nc2ccc(NC(=S)NCCCN3CCN(C)CC3)cc12 | -26% | 1% | -16%
SMILES | AmpC inh no detg | AmpC detergent | Sm TGR inh
Cc1ccc(CN2CCC(CNC(=O)Nc3c(C)cccc3C)C2)cc1 (configuration not stated) | · | 1% | -3%
CC(=O)c1cccc(-n2c(CCC(=O)O)ccc2-c2cccs2)c1 | -32% | -14% | 5.6µM*
COc1ccccc1CN(C)C(C)C(=O)Nc1cccc(C(C)=O)c1 (configuration not stated) | -13% | -16% | -5%
CCCCN(C)c1nnc(NC(=O)Nc2cccc(C(C)=O)c2)s1 | · | -1% | -11%
O=C(NCCc1csc(-c2cccnc2)n1)c1ccc(Br)o1 | 0% | -6% | 28µM*
COCCn1nnnc1C(c1ccc(Cl)cc1)N1CCN(C(=O)c2ccco2)CC1 (configuration not stated) | 71% | ? | 1%
CCCCc1nn2c(=O)cc(COC(=O)C(C)Oc3ccccc3)nc2s1 (configuration not stated) | · | 19% | 0%
CCC(C)n1c(=O)c2sccc2n2c(CCCC(=O)N3CCC(C(N)=O)CC3)nnc12 (configuration not stated) | -5% | 2% | 7.1µM*
